For nine compounds, growth inhibition results are on record in PubChem BioAssay (NCI).

A short description of assay [1]: NCI Yeast Anticancer Drug Screen. Data for the rad50 strain (AID 155).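 Note: 0% = growth of vehicle-only cultures of the same strain.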 Particulars: S. cerevisiae rad50 strain growth inhibition, stronger effect = higher value. In outline:
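Genetically altered yeast (DNA repair pathway); compound treatment; growth inhibition vs vehicle ctrl.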

The nature of assay [2]: NCI Yeast Anticancer Drug Screen. Data for the mec2-1 strain (AID 157). Particulars: S. cerevisiae mec2-1 strain, stronger effect = higher value. In short, it runs like this:
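Growth inhibition is read against vehicle-treated controls after compound exposure of the mec2-1 yeast strain, which is defective in DNA damage repair or cell cycle control.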

The nature of assay [3]: NCI Yeast Anticancer Drug Screen. Data for the sgs1 mgt1 strain (AID 161).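 Note: 0% = growth of cultures given vehicle only.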 Particulars: S. cerevisiae sgs1 mgt1 strain, stronger effect = higher value. In outline: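 Growth of a repair-deficient yeast mutant was monitored after compound treatment and expressed as inhibition relative to vehicle-treated cultures.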
Assay [4] is described as follows: NCI Yeast Anticancer Drug Screen. Data for the cln2 rad14 strain (AID 165).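 Note: 0% = growth equal to vehicle treated cultures.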 Particulars: S. cerevisiae cln2 rad14 strain, stronger effect = higher value. In outline: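 Growth inhibition, relative to vehicle-treated controls, is the read-out. The test organism is a yeast strain with defined genetic alterations, cln2 rad14.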
Assay [5] in a line: NCI Yeast Anticancer Drug Screen. Data for the bub3 strain (AID 167). Particulars: S. cerevisiae bub3 mutant strain, stronger effect = higher value. In outline: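 Yeast carrying a defined mutation is treated with each compound, and growth is compared with that of vehicle-exposed cells to give inhibition.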
A short description of assay [6]: NCI Yeast Anticancer Drug Screen. Data for the mlh1 rad18 strain (AID 175). Particulars: S. cerevisiae mlh1 rad18 strain growth inhibition, stronger effect = higher value. In short, it runs like this: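 Cells of a genetically altered yeast strain, deficient in DNA damage repair, were treated with compound. Their growth was then compared with that of vehicle-treated cultures to give inhibition.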

The mark [7] stands for this setting: at 5.0 µM (retest, dose inferred, filed as 0.5).
Setting [8] is: at 50.0 µM (retest, dose inferred, filed as 5.0).

Compounds without any hit were thinned out: in the full panel of roughly 79,000, 15% have a hit. A number with no mark means an inactive call. Active and inactive are the calls of the source. Cut-off read from the data, not from the text of the source: active = growth inhibition above about 70%; inactive = the rest.

Turning to `Clc1ccc(/C=N\Nc2ccccc2)c(Cl)c1`, the growth inhibition in assay [1] (setting [7]) is 4%; in assay [1] (setting [8]), 99% (active); in assay [1] (at 50.0 µM), 76.8% (active); in assay [2] (setting [7]) it was 1%; in assay [2] (setting [8]), 99% (active); in assay [2] (at 50.0 µM), 44.9%. Further, the growth inhibition in assay [3] (setting [7]) is -1%; in assay [3] (setting [8]) it was 98% (active); in assay [3] (at 50.0 µM), 30.1%; in assay [4] (setting [7]), 2%; in assay [4] (setting [8]), 86% (active); in assay [4] (at 50.0 µM), -6.9%. For the same compound, the growth inhibition in assay [5] (setting [7]) was -2%; in assay [5] (setting [8]), 99% (active); in assay [5] (at 50.0 µM) it was 31.7%; in assay [6] (setting [7]), 1%; in assay [6] (setting [8]), 99% (active); in assay [6] (at 50.0 µM), 66.4%.
`CCCCCCCCCCN1CCN(C(=O)OCC)CC1`: the growth inhibition is 51% in assay [1] (setting [7]); 68% in assay [1] (setting [8]); 95% (active) in assay [1] (at 50.0 µM); 54% in assay [2] (setting [7]); 77% (active) in assay [2] (setting [8]); 72.2% (active) in assay [2] (at 50.0 µM). In addition, the growth inhibition in assay [3] (setting [7]) is 67%; in assay [3] (setting [8]), 97% (active); in assay [3] (at 50.0 µM) it was 94.7% (active); in assay [4] (setting [7]) it was 58%; in assay [4] (setting [8]), 67%; in assay [4] (at 50.0 µM), 90.7% (active). Also, the growth inhibition in assay [5] (setting [7]) was 62%; in assay [5] (setting [8]), 80% (active); in assay [5] (at 50.0 µM), 95.8% (active); in assay [6] (setting [7]), 79% (active); in assay [6] (setting [8]) it was 91% (active); in assay [6] (at 50.0 µM), 89.2% (active).
For the compound `COc1ccc([N+](=O)[O-])cc1Nc1c2ccccc2nc2ccccc12`, the growth inhibition is 6% in assay [1] (setting [7]); 69% in assay [1] (setting [8]); 80.8% (active) in assay [1] (at 50.0 µM); 17% in assay [2] (setting [7]); 70% (active) in assay [2] (setting [8]); 64.2% in assay [2] (at 50.0 µM). Also, the growth inhibition was 0% in assay [3] (setting [7]); 58% in assay [3] (setting [8]); 49% in assay [3] (at 50.0 µM); -2% in assay [4] (setting [7]); -16% in assay [4] (setting [8]); 37.5% in assay [4] (at 50.0 µM). For the same compound, the growth inhibition in assay [5] (setting [7]) was -1%; in assay [5] (setting [8]), 49%; in assay [5] (at 50.0 µM), 46.5%; in assay [6] (setting [7]), 1%; in assay [6] (setting [8]) it was 6%; in assay [6] (at 50.0 µM), 41%.
As for `CC(C)CCCC(=O)CCCCCCC(=O)CCN(O)C(=O)C(N)CO` (configuration not stated), the growth inhibition in assay [1] (setting [7]) was 98% (active); in assay [1] (setting [8]), 98% (active); in assay [1] (at 50.0 µM), 92.9% (active); in assay [2] (setting [7]), 99% (active); in assay [2] (setting [8]), 99% (active); in assay [2] (at 50.0 µM) it was 93.5% (active). Besides, the growth inhibition in assay [3] (setting [7]) was 98% (active); in assay [3] (setting [8]), 99% (active); in assay [3] (at 50.0 µM), 94.2% (active); in assay [4] (setting [7]) it was 96% (active); in assay [4] (setting [8]) it was 97% (active); in assay [4] (at 50.0 µM), 90.5% (active). The growth inhibition in assay [5] (setting [7]) is 99% (active); in assay [5] (setting [8]), 98% (active); in assay [5] (at 50.0 µM), 93.4% (active); in assay [6] (setting [7]), 98% (active); in assay [6] (setting [8]), 98% (active); in assay [6] (at 50.0 µM), 92% (active).
Consider `CCOC(=O)C1CC2(CCC1N)c1ccccc1-c1ccccc12` (configuration not stated), for which the growth inhibition in assay [1] (setting [7]) was 3%; in assay [1] (setting [8]), 28%; in assay [1] (at 50.0 µM), 28.6%; in assay [2] (setting [7]) it was -5%; in assay [2] (setting [8]), 8%; in assay [2] (at 50.0 µM) it was 47.5%. In addition, the growth inhibition in assay [3] (setting [7]) is -2%; in assay [3] (setting [8]), 27%; in assay [3] (at 50.0 µM), 44.5%; in assay [4] (setting [7]), -5%; in assay [4] (setting [8]) it was 34%; in assay [4] (at 50.0 µM), 22.9%. Besides, the growth inhibition in assay [5] (setting [7]) was -5%; in assay [5] (setting [8]) it was 23%; in assay [5] (at 50.0 µM), 90.7% (active); in assay [6] (setting [7]) it was 1%; in assay [6] (setting [8]), 81% (active); in assay [6] (at 50.0 µM), 37.5%.
For `CCCC(/C=N/N=C(N)N)=N\N=C(N)N`, the growth inhibition is -24% in assay [1] (setting [7]); -8% in assay [1] (setting [8]); -24.1% in assay [1] (at 50.0 µM); -11% in assay [2] (setting [7]); 4% in assay [2] (setting [8]); -8.95% in assay [2] (at 50.0 µM). Further, the growth inhibition in assay [3] (setting [7]) was -1%; in assay [3] (setting [8]), -30%; in assay [3] (at 50.0 µM) it was -14.3%; in assay [4] (setting [7]), 10%; in assay [4] (setting [8]) it was 0%; in assay [4] (at 50.0 µM), -33.1%. Further, the growth inhibition was -12% in assay [5] (setting [7]); -2% in assay [5] (setting [8]); -8.95% in assay [5] (at 50.0 µM); 4% in assay [6] (setting [7]); -1% in assay [6] (setting [8]); -10.6% in assay [6] (at 50.0 µM).
`O=C1CC(c2ccccc2)C(c2ccccc2)CO1` (configuration not stated): the growth inhibition in assay [1] (setting [7]) is 85% (active); in assay [1] (setting [8]), 99% (active); in assay [1] (at 50.0 µM), 84.9% (active); in assay [2] (setting [7]), 35%; in assay [2] (setting [8]), 99% (active); in assay [2] (at 50.0 µM), 92.7% (active). The growth inhibition in assay [3] (setting [7]) was 52%; in assay [3] (setting [8]), 98% (active); in assay [3] (at 50.0 µM), 91.5% (active); in assay [4] (setting [7]) it was 13%; in assay [4] (setting [8]), 98% (active); in assay [4] (at 50.0 µM), 93.8% (active). The growth inhibition is 56% in assay [5] (setting [7]); 97% (active) in assay [5] (setting [8]); 94% (active) in assay [5] (at 50.0 µM); 74% (active) in assay [6] (setting [7]); 99% (active) in assay [6] (setting [8]); 93.7% (active) in assay [6] (at 50.0 µM).
As to `COC(=Nc1ccccc1)SSC(C)C`, the growth inhibition in assay [1] (setting [7]) is 23%; in assay [1] (setting [8]), 77% (active); in assay [1] (at 50.0 µM) it was 84.5% (active); in assay [2] (setting [7]), 19%; in assay [2] (setting [8]), 57%; in assay [2] (at 50.0 µM), 86.8% (active). Besides, the growth inhibition in assay [3] (setting [7]) was 38%; in assay [3] (setting [8]), 87% (active); in assay [3] (at 50.0 µM), 81.6% (active); in assay [4] (setting [7]), 38%; in assay [4] (setting [8]), 66%; in assay [4] (at 50.0 µM), 46.4%. In addition, the growth inhibition in assay [5] (setting [7]) is 46%; in assay [5] (setting [8]), 92% (active); in assay [5] (at 50.0 µM), 86.2% (active); in assay [6] (setting [7]), 21%; in assay [6] (setting [8]) it was 64%; in assay [6] (at 50.0 µM), 85.5% (active).
For `Fc1cccc(NC(=S)SCc2ccco2)c1`, the growth inhibition in assay [1] (setting [7]) is 9%; in assay [1] (setting [8]), 84% (active); in assay [1] (at 50.0 µM), 97.7% (active); in assay [2] (setting [7]) it was -1%; in assay [2] (setting [8]), 93% (active); in assay [2] (at 50.0 µM) it was 84.2% (active). The growth inhibition in assay [3] (setting [7]) is 2%; in assay [3] (setting [8]), 80% (active); in assay [3] (at 50.0 µM) it was 96% (active); in assay [4] (setting [7]), -2%; in assay [4] (setting [8]), 45%; in assay [4] (at 50.0 µM), 61.2%. Moreover, the growth inhibition was -11% in assay [5] (setting [7]); 61% in assay [5] (setting [8]); 82% (active) in assay [5] (at 50.0 µM); -1% in assay [6] (setting [7]); 89% (active) in assay [6] (setting [8]); 97.2% (active) in assay [6] (at 50.0 µM).
